Several values for one entry are separate records, joined by “and”; a condition that tells them apart may be missing. Equal entries are not always repeated. About 2,000 (36%) of roughly 5,500 compounds were called active. Another 18% or so got no clear call; they are omitted. No stated cut-off is given here; in the data, active means normalized growth mostly below about 0.91 (no sharp cut-off); inconclusive means no clear call, values can overlap the other calls; inactive means mostly above about 0.92. Some of the results follow.
Assay: chemical genetic growth profiling, strain panel (AID 1159580);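 further: tested at 20 µM; growth read once vehicle control cultures reached saturation at 30 °C; 1 = growth at the plate median or of vehicle wells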
Conditions: S. cerevisiae deletion strains, growth OD

Measured: normalized growth

NCCc1ccc(O)cc1
inactive: locus YAL021C, strain ccr4, stronger effect = lower value 0.995 | locus YAL026C, strain drs2, stronger effect = lower value 0.963 | locus YAL030W, strain snc1, stronger effect = lower value 0.989 | locus YAL040C, strain CLN3, stronger effect = lower value 0.988 | locus YBL061C, strain skt5, stronger effect = lower value 0.975 | locus YBR009C, strain hhf1, stronger effect = lower value 0.985 | locus YBR021W, strain FUR4, stronger effect = lower value 0.97 | locus YBR023C, strain chs3, stronger effect = lower value 0.98 | locus YBR171W, strain sec66, stronger effect = lower value 0.957 | locus YBR229C, strain ROT2, stronger effect = lower value 0.999 | locus YBR231C, strain swc5, stronger effect = lower value 0.961 | locus YBR279W, strain paf1, stronger effect = lower value 0.983 | locus YCL011C, strain gbp2, stronger effect = lower value 0.997 | locus YCL016C, strain dcc1, stronger effect = lower value 1.01 | locus YCL029C, strain bik1, stronger effect = lower value 1.01 | locus YCL061C, strain MRC1 (second series), stronger effect = lower value 1.01 | locus YCL069W, strain vba3, stronger effect = lower value 0.99 | locus YCR088W, strain abp1, stronger effect = lower value 0.972 | locus YDL005C, strain med2, stronger effect = lower value 0.972 | locus YDL035C, strain GPR1, stronger effect = lower value 1.01 | locus YDL040C, strain nat1, stronger effect = lower value 0.984 | locus YDL074C, strain BRE1, stronger effect = lower value 0.99 | locus YDL101C, strain DUN1, stronger effect = lower value 1 | locus YDL185W, strain tfp1, stronger effect = lower value 1 | locus YDL192W, strain arf1, stronger effect = lower value 1 | locus YDR001C, strain nth1, stronger effect = lower value 0.975 | locus YDR069C, strain doa4, stronger effect = lower value 0.945 | locus YDR101C, strain arx1, stronger effect = lower value 0.991 | locus YDR137W, strain rgp1, stronger effect = lower value 0.981 | locus YDR150W, strain NUM1, stronger effect = lower value 1.01 | locus YDR159W, strain sac3, stronger effect = lower value 0.905 | locus YDR162C, strain NBP2, stronger effect = lower value 1.01 | locus YDR195W, strain ref2 0.928 | locus YDR297W, strain sur2, stronger effect = lower value 0.978 | locus YDR318W, strain mcm21, stronger effect = lower value 0.997 | locus YDR334W, strain swr1, stronger effect = lower value 0.967 | locus YDR335W, strain msn5, stronger effect = lower value 0.983 | locus YDR363W, strain ESC2, stronger effect = lower value 1.01 | locus YDR388W, stronger effect = lower value 1 | locus YDR392W, strain spt3, stronger effect = lower value 0.935 | locus YDR502C, strain sam2, stronger effect = lower value 0.989 | locus YEL003W, strain gim4, stronger effect = lower value 0.969 | locus YEL037C, strain rad23, stronger effect = lower value 0.977 | locus YEL061C, strain CIN8 (second series), stronger effect = lower value 0.975 | locus YEL061C, strain CIN8, stronger effect = lower value 1 | locus YER002W, strain NOP16, stronger effect = lower value 0.994 | locus YER015W, strain faa2, stronger effect = lower value 0.994 | locus YER016W, strain bim1, stronger effect = lower value 0.985 | locus YER110C, stronger effect = lower value 0.993 | locus YER111C, strain swi4, stronger effect = lower value 0.981 | locus YER155C, strain BEM2 (second series), stronger effect = lower value 0.951 | locus YER155C, strain BEM2, stronger effect = lower value 1.01 | locus YER167W, strain BCK2, stronger effect = lower value 1 | locus YFR010W, strain ubp6, stronger effect = lower value 0.957 | locus YGL078C, strain dbp3, stronger effect = lower value 0.994 | locus YGL086W, strain mad1, stronger effect = lower value 0.966 | locus YGL167C, strain pmr1, stronger effect = lower value 0.972 | locus YGL173C, strain kem1, stronger effect = lower value 0.964 | locus YGL227W, strain vid30, stronger effect = lower value 0.978 | locus YGL240W, strain doc1, stronger effect = lower value 0.96 | locus YGL248W, strain PDE1, stronger effect = lower value 1.01 | locus YGL253W, strain hxk2, stronger effect = lower value 0.972 | locus YGR078C, strain PAC10, stronger effect = lower value 1.01 | locus YGR135W, strain pre9, stronger effect = lower value 0.997 | locus YGR229C, strain SMI1, stronger effect = lower value 1.01 | locus YGR252W, strain gcn5, stronger effect = lower value 1.01 | locus YHR013C, strain ard1, stronger effect = lower value 0.97 | locus YHR027C, strain rpn1, stronger effect = lower value 0.99 | locus YHR030C, strain SLT2, stronger effect = lower value 1 and 0.976 | locus YHR079C, strain IRE1 (second series), stronger effect = lower value 0.994 | locus YHR079C, strain IRE1, stronger effect = lower value 0.976 | locus YHR094C, strain hxt1, stronger effect = lower value 1.01 | locus YHR129C, strain ARP1, stronger effect = lower value 1.01 | locus YHR142W, strain chs7, stronger effect = lower value 0.982 | locus YHR200W, strain rpn10, stronger effect = lower value 1.03 | locus YIL066C, strain RNR3, stronger effect = lower value 1.01 | locus YIL073C, strain SPO22, stronger effect = lower value 0.985 | locus YIL125W, strain kgd1, stronger effect = lower value 0.985 | locus YIR030C, strain dcg1, stronger effect = lower value 0.996 | locus YJL092W, strain hpr5, stronger effect = lower value 0.973 | locus YJL095W, strain BCK1 (second series), stronger effect = lower value 0.978 | locus YJL095W, strain BCK1, stronger effect = lower value 1.01 and 0.995 | locus YJL115W, strain asf1, stronger effect = lower value 0.963 | locus YJL129C, strain trk1, stronger effect = lower value 0.967 | locus YJL134W, strain LCB3, stronger effect = lower value 1.01 | locus YJL154C, strain vps35, stronger effect = lower value 0.975 | locus YJL164C, strain tpk1, stronger effect = lower value 0.998 | locus YJL166W, strain qcr8, stronger effect = lower value 0.986 | locus YJL168C, strain set2, stronger effect = lower value 1 | locus YJL187C, strain SWE1 (second series), stronger effect = lower value 1.01 | locus YJL187C, strain SWE1, stronger effect = lower value 0.984 | locus YJR043C, strain POL32, stronger effect = lower value 1.02 | locus YJR066W, strain TOR1, stronger effect = lower value 0.932

From PubChem BioAssay AID1159580 (chemical genetic matrix, 2015)
